For the test, the system named is VDR:RXRa (NR concentration 270 nM, RXRa partner concentration 90 nM). Put plainly: PBM binding z-score (relative to random genomic background probes); higher = stronger binding; sequences stand for … in GC…GCGATTGACAGCGTAGAATGAAGG
As to the method:
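Protein-binding microarray (Agilent 4x180K custom design, double-stranded 60-nt probes: 5' GC cap, 34-nt variable region, 24-nt constant primer region; full probe sequence given). Purified or IVT nuclear receptor:RXRα heterodimers (3:1 NR:RXRα, mostly 270:90 nM) or homodimers were incubated for 1 h in PBS with 2% milk and no ligand, then detected with Alexa488 antibodies. Fluorescence from o1-orientation probes (~5 replicates averaged) was converted to z-scores against 500 random hg19 background probes. Variable regions are seed direct-repeat (DR0–DR5) sites, all their single-nucleotide variants and half-site ablations.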
On to CAAGCTAGGTCACCGGAAGGTCAAAGTCCGCATG, for which the PBM binding z-score is 6.18. The value for GCTAGTTGGTCAGTAAAAGGTCACACACCGGTCG was 3.89; that for GCGACTTGGGCATCAGCAGGTTACCATAACTTAA was -0.417.

CCGACTTGGGCAGAAAGGTTACCATACCATCCGG gave a PBM binding z-score of 0.0426. In the case of GCGACTGGGGAAAAGCAGGTTACCATAAGGTTGG, the PBM binding z-score is -0.273.

As to AGAACGAGGGCAATGAGTTGATAACACGGGTGGC, the PBM binding z-score stood at 5.15.

Consider TCTTGTAGATCAAGCAGGTTAATAAAGCCTGAGT, for which the PBM binding z-score stood at 0.675. The value for CCTAGCAGGCCAATCTGGTTCACTCAAGGCTTGA was 0.38; that for CCTAGTTGGTCAGGAGGTTACACACCGGATATGA was 0.869; that for ACAGACAGTTGAGTGAAGGTAACTCAGCTGGACG was -0.356. TCATATAGGCAAACAGGTGAAAGTCCGTAAGTTA came in with a PBM binding z-score of 0.719. As for ACTAGTTGGTCAGCTGAGGTCACACAGAATTCGG, the PBM binding z-score turned out to be 4.42. The value for CCCGAAAGGTCGGTTGAGGTGAGTATACGGATAA was 2.57; that for TCTTGTAGATCAATAGTGGTTAAGAAAGTGCGCT was 0.673. The value for AGAATGAGGTTATACGTAGATCAGGGATGAAAGT was 1.47; that for AGAATGATGTTAAGATCAGGGAAACAGAATACAT was -0.114.

As to CCTACTGGGCAAAAGGTCATTGATTCCAATGCTC, the PBM binding z-score was 4.44. The value for CGTCAAAGTTCAACTAAGGTAACGCAAAGCACGC was 4.64; that for CTCGAAAGGTCGTGCTCAGGTTAGTATACCAAAC was 3.79; that for ACTAGTTGGTCAGCTGAGATCACACACAATTCGG was 0.193. Consider TATCCAGGGTCAAAGGCCAGAGTACGAATGTCGA, for which the PBM binding z-score turned out to be 4.95. In the case of TCGAGTTGGTTAGTCGGGGCATTCAGCCAACATA, the PBM binding z-score was determined as 0.43. The value for CTCGAAAGGTCGTGCTCAGGTGAGTAGACCAAAC was 3.08; that for CCGACCGGGGCAAAGGTTACCATACTCAGTACGA was 2.06; that for ATCTCTAGGTAAAGATACTTCAGTGAATGCAAAT was 0.244. Sequence CCTACTGAGCCAAAAAGGTCATTGATGCCGATAA registered a PBM binding z-score of 4.58. The value for CCGACTGGGACATAAGGTTACCATAAGCCAGCCC was 0.181.

In turn, CCTTACGGGTCAAGGTTATAGCGCGGGTGGTACG returned a PBM binding z-score of 3.22. For the sequence CGTCCAAGTTCAGCAGGTCAGTGAAAGCGACGTG, the PBM binding z-score was 2.86.

For TGAATCAGGTTATAAGATCAGGGAACGTTGCAAA, the PBM binding z-score is -0.0764.

AGAACGAGTGCAATGAGTTGATAGCACGGGTGGC returned a PBM binding z-score of 4.09. On to TAGCCTAGGACATGGGCCAGTATACCACGCGAAC, for which the PBM binding z-score was -0.512. The value for ACAGACAGGTGACGAAGGTAACTCAGGCTATCAT was 0.352; that for TCTAGTCGGTCACGGAGGTCACACACGACGGGTA was 6.56; that for CATACTGGGCCAAAAAGGTCATTGATGCCGATAA was 5.08.

With CCTCGGAGGACTACAGGAGGTCAGAGCTGCCAGA, the PBM binding z-score is 1.26. The value for ACTAGCAGGCCAAGGGTCAGTCAAGATTAGTCCG was 1.12. Turning to TCATGTAGGTAAAGGTGAAAGTCGAACGATATGA, the PBM binding z-score was 1.11.

The sequence GCGACTGGGGCATCAGCAGGTTACCAAAACTTAA had a PBM binding z-score of -0.298.

Consider CGTCCTAGGTCAAAGGTCAGTGAAGAGATGACGG, for which the PBM binding z-score was 5.56.

For the origin of these results see the supplement of paper PMC6555819.
